PLAP activator: human PLAP activation | P05187 | purified PLAP enzyme, luminescent substrate read-out; stronger effect = higher value | activation fold at 20 µM | 96,000 compounds, 1.2% hits | AID 696; in the data active means activation fold above about 2
PostGolgi yeast: growth inhibition of a yeast mutant, post-Golgi transport screen; inhibition, % at 10 µM; 98,000 compounds, 0.9% hits; post-Golgi transport phenotypic cell assay;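 further: yeast cells grown in 1536-well plates; yeast grown about 18 h at 30C before absorbance read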
PostGolgi ctrl: inhibits growth of the yeast control strain; inhibition, % at 10 µM; 98,000 compounds, 5% hits; AID 738; efflux-deficient yeast background strain, growth absorbance A615, 16 h
D1 mod: allosterically modulates the human D1 dopamine receptor; HEK293 D1, CRE-luciferase, dopamine EC30 potentiation; actives deviate in either direction; B-score at 10 µM; 58,000 compounds, 5.9% hits;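 active means luminescence count or its row- and column-corrected plate score outside the 99.7% band of the plate's sample wells, on either side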
Target sequence (P21728 whole entry, looked up): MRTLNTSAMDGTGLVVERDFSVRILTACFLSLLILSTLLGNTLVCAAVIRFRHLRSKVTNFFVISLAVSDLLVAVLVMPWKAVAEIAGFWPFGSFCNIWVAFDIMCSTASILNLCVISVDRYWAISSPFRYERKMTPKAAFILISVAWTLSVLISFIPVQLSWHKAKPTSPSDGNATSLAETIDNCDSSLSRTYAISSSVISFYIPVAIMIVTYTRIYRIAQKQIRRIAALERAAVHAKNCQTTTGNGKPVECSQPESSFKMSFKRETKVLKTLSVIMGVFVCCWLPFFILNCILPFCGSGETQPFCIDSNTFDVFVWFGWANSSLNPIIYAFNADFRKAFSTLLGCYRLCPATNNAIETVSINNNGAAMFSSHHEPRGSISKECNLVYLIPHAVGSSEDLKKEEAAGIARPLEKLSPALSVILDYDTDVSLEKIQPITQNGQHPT
DAT uptake mod: modulates human dopamine transporter uptake under cocaine | Q01959 | LLC-PK1 hDAT cells, [14C]-dopamine uptake with cocaine IC80; actives deviate in either direction | B-score at 10 µM | 110,000 compounds, 1.3% hits;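 active means Z score or B-score, a plate-position-corrected score, falls beyond the plate's 99.7% confidence bounds, in either direction; inactive means both scores lie inside the 99.7% bounds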;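 further: scored against the spread of the other compound wells on the same plate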
Cav3 T inh: blocks human Cav3.2 T-type calcium channel | O95180 | Cav3.2-expressing cells, Fluo-4 calcium fluorescence FDSS; stronger effect = lower value | B-score at 10 µM | 100,000 compounds, 4% hits | AID 449739;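 active means single-dose well whose peak fluorescence ratio is a statistical outlier from its plate by either plate-standardised score or position-corrected B-score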
* marks the source's active call; other numbers are inactive results; / = not tested or not shown. Most compounds without a hit are left out; they make up all but 12% or so of the library. Unless noted, no stated cut-off is given here; in the data, active means inhibition above about 30%; inactive means the rest.

SMILES	PLAP activator	PostGolgi yeast	PostGolgi ctrl	D1 mod	DAT uptake mod	Cav3 T inh
Cc1c(CNC(=O)c2cnn3c2NC(c2ccc(Br)cc2)CC3C(F)(F)F)cnn1C (stereo not drawn)	1.7	-24.0	13.5	0.334	3.13*	-0.467
CCOC(=O)c1c(C)[nH]c(C(=O)OC/C(O)=C(\C#N)c2nc3ccccc3[nH]2)c1C	2.1*	-5.1	-13.9	-0.688	-0.277	-1.58
COCCCNc1nc(SCc2ccccc2)nc2sc3c(c12)CCC3	1.1	-6.7	9.6	/	-0.976	-3.26
Cc1cc(C(=O)Nc2c(F)cc(F)cc2Br)c(C)o1	0.8	1.2	12.7	-0.249	-0.658	0.519
O=C(Nc1nnc(C2CC2)s1)c1cc(S(=O)(=O)N2CCN(c3ccccc3)CC2)ccc1Cl	1	12.0	33.2*	/	0.571	-0.225
CCOC(=O)CSc1nc2ccccc2c(=O)n1CC1CCCC1	/	/	/	/	-1.27	-3.47*
CCCCOC(=O)c1ccc(NS(=O)(=O)c2cc(-c3nnnn3CC)ccc2OC)cc1	2.2*	21.0	10.6	2.15	1.5	-1.19
COc1ccc(CCNC(=O)CCC(=O)N2CCN(S(=O)(=O)c3ccc(Cl)cc3)CC2)cc1OC	1.7	-3.3	-3.9	/	2.39	-0.239
Cc1occc1-c1nnc(SCC(=O)Nc2ccccc2)n1Cc1ccccc1	1	5.3	6.9	0.812	0.647	-2.53
COc1cc(NS(=O)(=O)c2ccc(NC(=O)/C(=C\c3ccccc3OC)NC(=O)c3ccccc3)cc2)nc(OC)n1	1.5	-4.0	24.3	/	-0.183	0.0279
O=C(CN1C(=O)C2C3C=CC(C3)C2C1=O)N1CCc2ccccc2C1 (stereo not drawn)	1.2	7.4	-7.0	0.574	0.224	-0.0242
CC1Cc2nc(SCC(=O)c3ccccc3)n(Cc3ccccc3)c(=O)c2S1 (stereo not drawn)	1.2	1.7	23.3	/	0.0814	-6.26*
COC(=O)C1=C(CN2CCCc3ccccc32)NC(=O)NC1c1ccc(F)cc1 (stereo not drawn)	1	-2.3	11.0	0.318	0.542	-3.93*
CCOC(=O)CSc1nc2cc(C(=O)NCc3ccco3)ccc2c(=O)n1C1CCCCC1	0.9	-7.0	45.2*	2.65	0.396	-2.07
COC(=O)CSc1nnc(-c2ccc(NS(=O)(=O)c3ccccc3)cc2)o1	1.3	16.7	-1.8	-0.789	0.362	1.08
Cc1nc(Nc2ccccc2)[nH]c(=O)c1CCC(C)C	0.9	-3.0	17.6	0.598	-0.652	-0.682
CCc1[nH]c(=O)c(C#N)c2c1CCCC2	1.3	8.1	31.6*	/	/	/
COc1ccccc1N1CCN(C(c2ccccn2)c2nnnn2C2CCCCC2)CC1 (stereo not drawn)	1.7	4.3	7.8	/	0.663	0.0214
Cc1cccc(N2CCN(C(=O)n3ccnc3)CC2)c1C	1.3	0.8	-1.2	0.732	0.868	-1.09
O=C1S/C(=C\c2ccc(N3CCOCC3)o2)C(=O)N1Cc1c(F)cccc1Cl	1	-4.1	14.7	/	0.0228	-5.74*
COc1ccc(S(=O)(=O)N2CCC(C(=O)Nc3ccc4c(c3)OCCO4)CC2)cc1OC	0.9	-12.7	6.6	/	0.569	-0.187
C#C[C@]1(O)CC[C@H]2[C@@H]3[C@H](C)CC4=C(CCC(=O)C4)[C@H]3CC[C@@]21C	/	/	/	/	-0.126	/
COc1cc2c(C(=O)Nc3ccc4c(c3)OCO4)cn(CC(C)C)c(=O)c2cc1OC	2.4*	-2.8	1.1	/	/	/
O=C(CSc1nnc(C2CCCCC2)n1Cc1ccccc1)NCc1ccco1	1.6	-3.3	11.2	-0.0219	1.26	-0.438
C=CCNC(=S)NNC(=O)C(CCC(C)C)CC(C)O (stereo not drawn)	2.7*	0.9	17.1	/	-0.314	0.0242
SMILES	PLAP activator	PostGolgi yeast	PostGolgi ctrl	D1 mod	DAT uptake mod	Cav3 T inh
COc1ccc(Oc2c(-c3ccc(O)cc3O)n[nH]c2C)cc1	1.8	-0.2	0.6	0.405	0.00822	-8.82*
Cc1ccc(S(=O)(=O)N/N=C2/CC(c3ccccc3)Oc3ccccc32)cc1 (stereo not drawn)	1.1	10.1	32.7*	/	-0.0238	-2.75
CCOC(=O)c1[nH]c2ccc(OC)cc2c1NC(=O)CCN1CCc2ccccc2C1	1.5	8.4	32.0*	/	1.56	-0.105
COc1ccc(CCNC(=O)C2CCN(Cc3nc(-c4ccccc4C)oc3C)CC2)cc1OC	2.1*	4.2	-6.8	1.18	-0.646	-0.0694
O=C1c2ccccc2CCC12N=NCC2c1ccc(Cl)cc1 (stereo not drawn)	1	0.6	4.6	/	-0.605	-2.18
Cc1cc(=O)oc2c(C)c(OCC(=O)N(C)C)ccc12	1.3	2.1	4.4	0.934	0.57	0.0429
COC(=O)CSc1nc(-c2ccc(F)cc2)cc(C(F)(F)F)n1	/	/	/	/	1.89	-0.446
O=c1ccc(NS(=O)(=O)c2ccccc2)cn1Cc1ccc(Cl)c(Cl)c1	1.2	3.7	17.6	/	-0.0507	-2.64
Cc1ccc(S(=O)(=O)N2CCC(C(=O)N3CCC(C(=O)NCc4cccnc4)CC3)CC2)cc1	1.6	-2.3	3.7	-0.804	-0.93	0.337
CCOc1ccc2[nH]c(=O)c(CN(CCO)C(=O)c3ccc(F)cc3)cc2c1	1	18.1	2.5	0.346	-0.15	0.574
Cc1ccc(N(CC(=O)N/N=C/c2ccc(OC3CSC3)cc2)S(=O)(=O)c2ccccc2)cc1	1	-9.9	7.1	/	0.0741	-2.71*
O=C(c1cnccn1)N1CCN(C/C=C/c2ccccc2)CC1	1.1	-7.0	0.6	/	-1.15	0.805
Oc1ccc(Nc2nc(N3CCCC3)c3ccccc3n2)cc1	1.3	14.8	-2.2	-2.54	0.0762	-0.497
CCCn1c(CN(Cc2ccccc2)Cc2ccccc2)nc2c1c(=O)n(C)c(=O)n2C	1.6	-6.6	29.1	-0.0163	-2.25	-4.36*
CCN(CCCNC(=O)Cn1ncc2c(=O)oc3ccccc3c21)c1cccc(C)c1	1.3	-13.2	4.2	0.00755	/	/
O=C(CN1C(=O)C2CC=CCC2C1=O)NCC1COc2ccccc2O1 (stereo not drawn)	0.9	3.6	-8.4	/	-0.199	1.03
Cc1ccccc1NC(=O)c1c(O)c2cccc3c2n(c1=O)CCC3	0.9	/	/	-0.273	/	/
O=S(=O)(NCc1csc(-c2ccccc2)n1)c1ccc(Cl)s1	/	2.9	32.6*	-0.231	/	/
Cc1cc(Br)cc2c(C(=O)Nc3c(C)n(C)n(-c4ccccc4)c3=O)cc(-c3cccs3)nc12	1.4	1.7	38.9*	/	-0.259	-3.89
CCOC(=O)/C=c1\s/c(=C\c2c(OCC)ccc3ccccc23)c(=O)n1CC(=O)NCC1CCCO1 (stereo not drawn)	1.4	-0.5	10.8	/	0.983	-6.42*
COc1ccc(-c2cc(C(F)(F)F)nc(SCCC(=O)NCc3ccccc3)n2)cc1	0.8	9.3	4.9	/	-0.151	-5.72*
CCOC(=O)C1=C(CSc2n[nH]c(N)n2)NC(=O)NC1C (stereo not drawn)	2.4*	18.3	24.3	-1.04	-1.23	-0.397
CCOc1cccc(-c2nnc3sc(-c4cc(OC)c(OC)cc4OC)nn23)c1	1	/	/	1.02	/	/
CCCN1CCC(=O)N([C@H](CSc2ccc(OC)cc2)Cc2ccccc2)CC1	/	/	/	/	2.47*	-0.699
COc1ccc(OC)c(NC(=O)COC(=O)c2c3c(nc4ccccc24)CCCC3)c1	0.8	15.8	11.2	/	-0.627	-0.892
O=c1c2ccccc2c(C=NCCc2ccccc2)c(O)n1Cc1ccccc1	0.8	10.9	9.6	/	0.452	-3.9*
